PubChem BioAssay (NCATS)
The source made the active and inactive calls. Calls follow the shape of the dose curve; as a rule, active = well fitted curve in the direction sought with a large enough effect; inconclusive = small, poorly fitted or top-dose-only effect, or another doubt; inactive = no such curve, though single readings can be large or run the other way.

molecular target: Hexokinase-4 (Homo sapiens) + Glucokinase regulatory protein (Homo sapiens) (UniProt P35557+Q14397); assay: qHTS assay for inhibitors of recombinant human GCK-GKRP interaction: Diaphorase-coupled assay (AID 743205); details: G6PDH/diaphorase resorufin fluorescence; series mostly up to 57.5 µM
Text: Glucokinase (GCK) is a glucose sensor in hepatocytes and pancreatic beta-cells. Hepatic GCK is regulated by glucokinase regulatory protein (GKRP), which is predominantly localized to the liver. GKRP binds to GCK inhibiting its activity in the fasting state while in the presence of glucose the GKRP is displaced. There is an additional layer of regulation by fructose 1-phosphate and fructose 6-phosphate, which inhibit and enhance the GCK-GKRP interaction, respectively. GCK plays a role in glucose homeostasis and there is an interest in the development of strategies to activate GCK to lower blood glucose levels in type 2 diabetes. To date the majority of effort has focused on direct activation of GCK and the assays developed herein look to activate GCK by inhibiting its binding to GKRP. A compound that inhibits the interaction of GCK with GKRP could be important for the treatment of diabetes and can also be used as a tool compound to further elucidate GCK-GKRP biology. To that end, we have developed a sensitive HTS biochemical assay where in GCK activity is coupled to G6PDH and Diaphorase to interrogate the GCK-GKRP interaction. This assay was screened against a small compound library to look for modulators of activity.
2 uL of substrate (columns 1-48) are dispensed into Greiner, black solid-bottom 1536-well assay plates. Compounds (23 nL) are then transferred via Kalypsys pin tool equipped with 1536-pin array (10 nL slotted pins, V&P Scientific, San Diego, CA). The library compounds are in columns 5-48 and columns 1-4 serve as controls with DMSO in columns 1 and 3 and 26 mM 1:1.5 fold serial of gluckokinase activator (GKA-EMD) in column 2 and 26 mM of the glucokinase activator (GKA-EMD) in column 4. Following addition of compound and a 20 minute incubation, 1 uL of enzyme mix (GST-GCK, FLAG-GKRP and diaphorase) is added to columns 1, 2, 4-48 and 1 uL of no enzyme mix (FLAG-GKRP and diaphorase) is added to column 3 and the fluorescent product resorufin generated from resazurin was monitored on a Viewlux (PerkinElmer, Shelton, CT, USA) with excitation at 525 nm and emission at 590 nm in kinetic mode where the plate was read every minute for 30 minutes. The final concentration of reagents in the reaction are 25 mM Hepes pH 7.6, 25 mM KCl, 2 mM MgCl2, 1.4 mM 2-mercaptoethanol, 0.025% BSA, 0.01% Tween-20, 0.15 mM NADP+, 5 mM glucose, 0.4 mM ATP, 4 U/ml G6PDH, 0.1 mM resazurin, 10 nM GST-GCK, 10 nM FLAG-GKRP, diaphorase (0.1 mg/mL). Data are normalized to DMSO-treated control columns with (maximum signal) and without (minimum signal) enzyme.

Hexokinase-4 (Homo sapiens) + Glucokinase regulatory protein (Homo sapiens), sequence (P35557 whole entry, looked up): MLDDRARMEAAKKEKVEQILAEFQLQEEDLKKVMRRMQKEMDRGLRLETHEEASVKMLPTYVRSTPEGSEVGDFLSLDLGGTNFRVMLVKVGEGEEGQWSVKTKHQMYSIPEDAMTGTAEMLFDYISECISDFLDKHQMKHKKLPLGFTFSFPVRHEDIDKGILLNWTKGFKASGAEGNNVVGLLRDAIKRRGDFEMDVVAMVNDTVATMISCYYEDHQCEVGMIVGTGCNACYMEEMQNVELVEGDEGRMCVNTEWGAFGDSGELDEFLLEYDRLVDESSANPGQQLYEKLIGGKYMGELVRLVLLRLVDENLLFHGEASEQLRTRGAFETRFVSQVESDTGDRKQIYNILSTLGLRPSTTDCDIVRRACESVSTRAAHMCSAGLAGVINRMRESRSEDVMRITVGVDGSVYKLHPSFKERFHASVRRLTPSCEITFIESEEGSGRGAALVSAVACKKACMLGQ
Hexokinase-4 (Homo sapiens) + Glucokinase regulatory protein (Homo sapiens), sequence (Q14397 whole entry, looked up): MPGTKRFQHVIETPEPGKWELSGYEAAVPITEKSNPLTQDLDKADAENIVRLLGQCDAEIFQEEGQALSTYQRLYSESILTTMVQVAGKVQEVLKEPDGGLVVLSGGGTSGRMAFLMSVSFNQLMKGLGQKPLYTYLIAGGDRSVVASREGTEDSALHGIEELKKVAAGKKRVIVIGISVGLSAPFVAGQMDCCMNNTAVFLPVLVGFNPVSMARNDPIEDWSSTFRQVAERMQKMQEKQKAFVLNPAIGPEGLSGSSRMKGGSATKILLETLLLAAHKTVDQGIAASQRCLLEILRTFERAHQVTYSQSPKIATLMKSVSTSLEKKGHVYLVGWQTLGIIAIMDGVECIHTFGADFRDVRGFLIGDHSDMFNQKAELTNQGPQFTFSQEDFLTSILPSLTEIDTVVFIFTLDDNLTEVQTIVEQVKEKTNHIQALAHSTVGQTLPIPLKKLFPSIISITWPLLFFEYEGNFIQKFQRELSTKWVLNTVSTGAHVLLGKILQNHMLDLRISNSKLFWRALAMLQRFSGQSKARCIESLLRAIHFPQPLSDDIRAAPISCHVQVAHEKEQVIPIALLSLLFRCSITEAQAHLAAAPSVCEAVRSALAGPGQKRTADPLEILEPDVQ

SMILES | outcome
CN1C2CCCC1CC(NC(=O)c1nn(C)c3ccccc13)C2 (configuration not stated) | inactive
C/C=C/CC(C)C(O)C1C(=O)NC(CC)C(=O)N(C)CC(=O)N(C)C(CC(C)C)C(=O)NC(C(C)C)C(=O)N(C)C(CC(C)C)C(=O)NC(C)C(=O)NC(C)C(=O)N(C)C(CC(C)C)C(=O)N(C)C(CC(C)C)C(=O)N(C)C(C(C)C)C(=O)N1C (configuration not stated) | inactive
CC[N+](CC)(CC)CC | inactive
N#C/C(=C\c1ccc(O)c(O)c1)C(=O)Nc1ccccc1 | inactive
CCc1ccc(/C=C2/SC(=S)NC2=O)cc1 | inactive
C[C@H](Cc1ccccc1)Nc1ncnc2c1ncn2[C@@H]1O[C@H](CO)[C@@H](O)[C@H]1O | inactive
C1CCC(N=C(NC23CC4CC(CC(C4)C2)C3)N2CCOCC2)CC1 | inactive
S=C(Nc1ccccc1)Nc1nccs1 | inactive
Oc1cc2c(c(Cl)c1O)CCNCC2c1ccccc1 (configuration not stated) | inactive
O=Nc1c(-c2c(O)[nH]c3ccccc23)[nH]c2ccccc12 | inactive
O=C1c2ccccc2C(=O)c2c(NCCc3ccc(O)cc3)ccc(NCCc3ccc(O)cc3)c21 | inactive
Cc1cccc(/C=C/c2ccccc2)n1 | inactive
